# DT40 TDP1 no CPT: qHTS for Inhibitors of human tyrosyl-DNA phosphodiesterase 1 (TDP1): qHTS in cells in absence of CPT; DT40 Tdp1-/- hTDP1 cells, no CPT, ATP luminescence, 48 h; Potency, µM (top dose mostly 46.2 µM), without a hit: at the top dose activity change, negative = growth inhibition, hits mostly inhibitors; 420,000 tested, 15% active; also: potency is read from the fitted curve at half-maximal effect; % is scaled to controls: 0 for no effect and ±100 for the full control effect; nearly all actives have a fitted effect of over 55% in size
#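 Chicken DT40 Tdp1-/- cells stably complemented with human TDP1 were seeded at 400 cells/well with DMSO in place of 20 nM camptothecin. After compound pinning, cells grew at least 48 hr at 37 °C; viability read by CellTiter-Glo luminescence.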
# IL-1B inflam inh: qHTS for Inhibitors of Inflammasome Signaling: IL-1-beta AlphaLISA Primary Screen | THP-1 LPS/ATP IL-1B secretion, AlphaLISA, 16 h; stronger effect = lower value | activity change, % at 57.5 µM | 360,000 tested, 4.7% active | AID 743279, 2014; in the data active = activity change below about -50%; inconclusive = mostly about -30% to -49%; also: % is scaled to controls: 0 for no effect and ±100 for the full control effect
#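 Secreted IL-1B measured by AlphaLISA bead assay after 16 h compound exposure of THP-1 cells; compounds (final up to 57.5 uM) added 1 h before LPS (250 ng/mL) and ATP (1.25 mM) stimulation; lower signal means less secretion.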
# TDP1 inh: qHTS Assay for Inhibitors of Tyrosyl-DNA Phosphodiesterase (TDP1). Tyrosyl-DNA phosphodiesterase 1 (Homo sapiens), Q9NUW8. recombinant TDP1, AlphaScreen DNA substrate cleavage. Potency, µM (top dose mostly 130 µM), inactives show at the highest dose activity change, negative = inhibition, most hits filed as inhibitors. 350,000 tested, 0.28% active. AID 485290, 2010; also: potency is read from the fitted curve at half-maximal effect; % is scaled to controls: 0 for no effect and ±100 for the full control effect; nearly all actives have a fitted effect of over 40% in size
# Target sequence (Q9NUW8 whole entry, looked up): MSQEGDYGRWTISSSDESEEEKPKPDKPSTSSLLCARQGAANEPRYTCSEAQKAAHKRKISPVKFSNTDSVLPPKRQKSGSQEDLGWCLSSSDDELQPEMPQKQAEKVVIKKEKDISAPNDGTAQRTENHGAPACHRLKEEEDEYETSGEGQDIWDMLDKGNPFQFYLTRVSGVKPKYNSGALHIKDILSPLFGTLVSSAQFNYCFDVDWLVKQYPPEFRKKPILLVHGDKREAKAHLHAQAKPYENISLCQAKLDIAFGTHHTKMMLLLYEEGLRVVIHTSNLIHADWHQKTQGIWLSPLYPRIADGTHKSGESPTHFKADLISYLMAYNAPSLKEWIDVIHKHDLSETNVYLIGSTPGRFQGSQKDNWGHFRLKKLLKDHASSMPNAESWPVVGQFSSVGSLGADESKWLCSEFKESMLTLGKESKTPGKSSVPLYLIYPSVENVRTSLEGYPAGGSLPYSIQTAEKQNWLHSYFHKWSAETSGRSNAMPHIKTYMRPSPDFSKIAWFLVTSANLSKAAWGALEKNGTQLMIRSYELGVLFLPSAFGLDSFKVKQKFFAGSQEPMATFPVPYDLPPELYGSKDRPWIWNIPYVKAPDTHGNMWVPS
#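 Signal: AlphaScreen proximity between streptavidin donor and anti-FITC acceptor beads on intact substrate. Reaction: Tdp1 1 nM, substrate 15 nM final, 5 min RT after 15 min compound preincubation.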
# DT40 TDP1 CPT: qHTS for Inhibitors of human tyrosyl-DNA phosphodiesterase 1 (TDP1): qHTS in cells in presence of CPT | chicken DT40 Tdp1-/-;hTDP1 cells + 20 nM CPT, ATP luminescence, 48 h | Potency, µM (highest dose often 46.2 µM), for the others: top-dose activity change, negative = growth inhibition, hits mostly inhibitors | 420,000 tested, 12% active; also: potency is read from the fitted curve at half-maximal effect; % is scaled to controls: 0 for no effect and ±100 for the full control effect; nearly all actives have a fitted effect of over 55% in size
#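 Cell growth measured by CellTiter-Glo luminescence after a minimum 48 h, 37 C compound exposure with 20 nM CPT in Tdp1-knockout DT40 cells stably expressing hTDP1, seeded 400/well; qHTS titration format.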
# TGFb SMAD3 inh: qHTS for Inhibitors of TGF-b; Potency, µM (titrated, usually from 46.1 µM), without a hit: top-dose activity, negative = inhibition, hits mostly inhibitors; 410,000 tested, 1.2% active; HepG2 CAGA-GFP TGF-b/SMAD3 reporter, GFP fluorescence, 18 h; TGF-beta stimulated, 500 pg/mL final; AID 588855, 2011; also: potency is read from the fitted curve at half-maximal effect; % is scaled to controls: 0 for no effect and ±100 for the full control effect; nearly all actives have a fitted effect of over 65% in size
#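 Cell-based qHTS in HEPG2 carrying a CAGA-GFP Smad reporter; compounds added before 500 pg/mL final TGF-beta, 18 h incubation at 37 degrees C, GFP fluorescence quantified per cell by imaging cytometry.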
# HepG2 viability: qHTS for Inhibitors of TGF-b: Cytotox Counterscreen | HepG2 CAGA-GFP viability, ATP luminescence, 18 h | Potency, µM (highest dose often 46.1 µM), inactives show at the top dose activity change, negative = cytotoxicity, hits mostly cytotoxic | 410,000 tested, 0.76% active; also: potency is read from the fitted curve at half-maximal effect
#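 HepG2 CAGA-GFP cells (1000/well, DMEM with 1% FBS) received compound, then TGF-beta at 500 pg/mL final, and were incubated 18 hours at 37 degrees C. Viability was read by CellTiter-Glo luminescence. Media-only wells were set as complete cell-killing and DMSO as no toxicity.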
# * marks the source's active call; other numbers are inactive results; i = inactive; ? = inconclusive; nt = no result shown; [ ] = remark or other dose. Compounds with a hit are over-represented: about 18% of the library has one in this group of screens. Unless noted, calls follow the shape of the dose curve; as a rule, active = well fitted curve in the direction sought with a large enough effect; inconclusive = small, poorly fitted or top-dose-only effect, or another doubt; inactive = no such curve, though single readings can be large; an effect the other way counts as inactive or inconclusive.
SMILES,DT40 TDP1 no CPT,IL-1B inflam inh,TDP1 inh,DT40 TDP1 CPT,TGFb SMAD3 inh,HepG2 viability
NC(=S)N=Nc1c(O)[nH]c2c(Br)cc(Br)cc12,21µM*,63,5%,?,-13%,-18%
CO[C@@H]1[C@@H](O[C@@H]2O[C@H](C)[C@@H](O[C@H]3C[C@@](C)(O)[C@@H](OC(=O)CC(C)C)[C@H](C)O3)[C@H](N(C)C)[C@H]2O)[C@@H](CC=O)C[C@@H](C)C(=O)/C=C/C2OC2C[C@@H](C)OC(=O)C[C@H]1OC(C)=O (some centres not stated),3.3µM*,nt,nt,3.8µM*,nt,nt
COc1ccc(S(=O)(=O)N2CCC(n3cnc4cc(C(F)(F)F)ccc43)CC2)cc1,-13%,-5,5%,?,-2%,-34%
CN1CCN(c2ccccc2NC(=O)c2ccc(OCc3ccccc3)cc2)CC1,?,-55*,8%,16µM*,22%,-48%
CCOc1ccc(-c2cn3c(n2)sc2cc(C(=O)NCCCN4CCCCCC4)ccc23)cc1,6.5µM*,nt,3%,5.8µM*,?,11µM*
C=CCn1c(=N)n(CC(O)COc2ccccc2OC)c2ccccc21 (configuration not stated),?,?,2%,?,0%,-24%
Cc1ccc(S(=O)(=O)/N=C2\C=C(Nc3cccc(C(=O)O)c3)C(=O)c3ccccc32)c(C)c1,?,-104*,9%,?,13µM*,16µM*
N#C/C(=C/c1cn(-c2ccccc2)nc1-c1cccc(OCc2ccccc2)c1)C(=O)NCCCn1ccnc1,?,-75*,8%,?,?,-33%
CCC(CO)Oc1cc(NCc2ccccc2F)c2ncn(C(C)C)c2c1 (configuration not stated),16µM*,30,8%,21µM*,-14%,-20%
O=C(c1ccc(Cl)cc1)N1CCN(c2ccc(F)cc2)CC1,?,-28,3%,?,5%,-38%
O=C(Nc1nc(-c2ccccn2)cs1)c1cccc(-n2cnnn2)c1,4.6µM*,180,nt,5.2µM*,-14%,2%
CCOCCCNC(=O)/C(C#N)=C/c1cc(OC)c(O)c([N+](=O)[O-])c1,2.9µM*,0,4%,3.7µM*,-28%,2%
CCOc1ccc(CC(=NCCc2ccccc2)C2=C(O)CC(C)(C)CC2=O)cc1OCC,16µM*,-66*,-3%,15µM*,-9%,14%
COc1ccc(S(=O)(=O)N(C)C)cc1NC(=O)C1CCN(c2ncnc3sc(C)c(C)c23)CC1,9.2µM*,-15,nt,21µM*,-17%,-25%
O=C(NC1CCCCCC1)C1CCN(S(=O)(=O)c2c(Cl)cccc2Cl)CC1,23µM*,0,1%[56.1 µM],23µM*,?,-25%
COc1ccc(-n2ncc(C(=O)NCCCN3CCCCC3)c2C2CCN(C(=O)OC(C)(C)C)CC2)cc1,18µM*,nt,2%,18µM*,-15%,-22%
NNC(=O)c1cccc(COc2ccc(Br)cc2)c1,?,i,3%,21µM*,-3%,-8%
CCCCCCNC(=O)C(C#N)c1nc2ccccc2nc1N1CCOCC1 (configuration not stated),-16%,-3,1%,?,?,-9%
COCC(=O)Nc1cc(C(=O)N2CC3CCCC2C3)c2c(c1)nc(-c1ccncc1)n2C (configuration not stated),-7%,nt,nt,6%[9.04 µM],nt,nt
CCN(CC)CCCNC(=O)C1CCC(CNS(=O)(=O)c2ccc(Cl)cc2)CC1 (configuration not stated),-4%,-4,nt,?,-12%,-5%
Cc1onc(-c2ccccc2)c1C(=O)N/N=C/c1ccco1,0%,14,1%,-29%,-11%,-68%
CC(C)(c1cc(Br)c(OCC(Br)CBr)c(Br)c1)c1cc(Br)c(OCC(Br)CBr)c(Br)c1 (configuration not stated),nt,nt,13%,nt,nt,nt
CC(C)CC(c1nnnn1CC1CCCO1)N1CCN(c2cccc(Cl)c2)CC1 (configuration not stated),16µM*,-4,5%,26µM*,0%,2%
